Data on twelve compounds can be found in PubChem BioAssay (NCATS).

Where “and” joins values, the source holds several entries; their conditions need not be identical. Equal values may be shown once. Results filed as inconclusive are left out. Calls of active or inactive are those of the source. Unless noted, calls follow the shape of the dose curve; as a rule, active = well fitted curve in the direction sought with a large enough effect; inconclusive = small, poorly fitted or top-dose-only effect, or another doubt; inactive = no such curve, though single readings can be large; an effect the other way counts as inactive or inconclusive.

Test [1] can be described thus: Cell Viability - SK-N-SH (AID 435; calls by dose curve;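 also: potency is read from the fitted curve at half-maximal effect; compound exposure lasted 40 h at 37 °C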). The note with it: SK-N-SH neuroblastoma cell viability qHTS. In outline:
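Human neuroblastoma line, 40 h exposure at 37 °C, ATP quantified via luciferase luminescence; DMSO and 100 uM tamoxifen define 0 and 100% inhibition for AC50 fitting.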

Test [2] can be described thus: Cellular Toxicity (caspase-3) Jurkat (AID 655). The settings on record: Jurkat caspase-3 activation, luminescence, DMSO = 0%, tamoxifen = 100%; at 92.2 µM (top of the series). Put shortly:
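qHTS in human Jurkat T-cell leukemia line: 16 hr compound treatment at 37 °C, caspase-3/7 activity measured by Caspase-Glo luminescence. AC50 derived from Hill equation.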

A short description of test [3]: MultiTox-Fluor Cytotoxicity Assay - LYMP1-003 - Dead Cells (AID 961). Also: nearly all actives have a fitted effect of over 70% in size. Also: potency is read from the fitted curve at half-maximal effect. The note with it: LYMP1-003 lymphoblastoid cells, dead-cell protease fluorescence; series mostly up to 92.2 µM. Put shortly:
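LYMP1-003 human lymphoblastoid cells (2500/well) exposed to compound 16 h at 37 C in complete medium; dead-cell protease read with bis-AAF-R110 fluorescence (Ex/Em 485/520) after 60 min at room temperature. Normalized to DMSO and 15 uM tetraoctylammonium bromide; AC50 from Hill fit.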

Test [4] can be described thus: Cell Viability - LYMP2-003 (AID 965).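 Also: cells exposed to compounds for 24 h before reading; nearly all actives have a fitted effect of over 50% in size.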 Also: potency is read from the fitted curve at half-maximal effect.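 As to activity change, negative = cytotoxicity: 0% = DMSO only and full effect = 92 µM tetraoctylammonium bromide.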 The settings on record: LYMP2-003 lymphoblastoid cell viability; series mostly up to 92.2 µM. Put shortly:
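qHTS, human lymphoblastoid line, 2500 cells/well, complete medium. 24 h drug, 37 C. ATP-based luminescent readout; Hill-fit AC50.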

A short description of test [5]: Cell Viability - LYMP2-007 (AID 979).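 Also: cells exposed to compound for 24 h before reading; nearly all actives have a fitted effect of over 60% in size.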 Also: potency is read from the fitted curve at half-maximal effect.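 As to activity change, negative = cytotoxicity: 0% = DMSO only and the negative end = 92 µM tetraoctylammonium bromide.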 The note with it: LYMP2-007 lymphoblastoid cell viability; series mostly up to 92.2 µM. Put shortly:
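Human lymphoblastoid LYMP2-007 cells (2500/well) preincubated 5 h at 37 C, then treated 24 h at 37 C in complete medium. Viability by CellTiter-Glo ATP luminescence after 30 min at room temperature; AC50 from Hill fits.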

Test [6] has as its target Peroxisome proliferator-activated receptor gamma (Homo sapiens) (UniProt P37231). Kind of test: qHTS assay for small molecule agonists of peroxisome proliferator-activated receptor gamma signaling (AID 588536; active = well fitted curve in the direction sought with a large enough effect in the signal ratio, with a control signal flat, not every such curve was filed as active; the % refers to the signal ratio;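 also: 0% = DMSO basal wells and 100% = rosiglitazone at 2 µM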). The settings on record: HEK293 PPARg-UAS-bla, beta-lactamase ratio, 16 h, percent of rosiglitazone response, DMSO as zero; series mostly up to 76.7 µM. In outline:
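GeneBLAzer PPAR-gamma-UAS-bla HEK293 cells in 1% charcoal/dextran-treated FBS medium were treated 16 h at 37 C with compounds. Beta-lactamase activity was read by CCF4 ratio (460/530 nm). Response was normalized to 2 uM rosiglitazone (100%) and DMSO, then Hill-fitted for EC50 and efficacy.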
On the technique in general: In qHTS, concentration-response curves come from the screen itself.

The target in test [7] is Vitamin D3 receptor (Homo sapiens) (UniProt P11473). Kind of test: qHTS assay for small molecule agonists of vitamin D receptor signaling (AID 588543; calls by dose curve;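 also: 0% = DMSO basal and 100% = reference agonist control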). The settings on record: HEK293T VDR-UAS-bla, beta-lactamase ratio, 16 h; series mostly up to 76.8 µM. In outline:
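Measured: β-lactamase reporter activity (CCF4, 405 nm excitation, 460/530 nm emission) in HEK293T VDR-UAS-bla cells after 16 h compound exposure at 37 °C. Normalization against 50 nM 1α,25-dihydroxyvitamin D3 and DMSO; Hill-fit EC50.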

Test [8] addresses Thyroid hormone receptor beta (Homo sapiens) (UniProt P10828). Nature of the test: qHTS assay for small molecule agonists of thyroid hormone receptor beta signaling (AID 588545; calls by dose curve;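 also: 0% = DMSO only and 100% = 10 nM T3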). The settings on record: TR-UAS-bla GripTite HEK 293, beta-lactamase ratio, agonist mode, 18 h, percent of T3 response, DMSO as zero; series mostly up to 76.7 µM. In outline: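 TR-UAS-bla GripTite HEK 293 cells (2500/well, medium with 2% charcoal/dextran FBS) were treated in agonist mode for 18 h at 37 C, titrated. Beta-lactamase was read by CCF4 ratio after 2 h; normalized to 10 nM T3 (100%) and DMSO, Hill-fitted for EC50 and efficacy.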

Test [9] addresses Nuclear receptor ROR-gamma (Homo sapiens) (UniProt P51449). Kind of test: qHTS assay for small molecule antagonists of the retinoid-related orphan receptor gamma (ROR-gamma) signaling pathway (AID 651802). Also: nearly all actives have a fitted effect of over 60% in size. Also: potency is read from the fitted curve at half-maximal effect. The note with it: ROR-gamma antagonist cell reporter assay; series mostly up to 92.2 µM. In outline: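 CHO cells with TET-inducible ROR-gamma and RORE-luciferase reporter, dosed then doxycycline-induced. After 16 h at 37C, One-Glo luminescence read; decreased signal indicates antagonism.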

The nature of test [10]: qHTS assay for small molecule agonists of the antioxidant response element (ARE) signaling pathway measured by Nrf2-dependant transcriptional activity (AID 720636; active = well fitted curve in the direction sought with a large enough effect in the repeat runs; an effect the other way counts as inactive or inconclusive; also: % of control where 0% means no effect). The settings on record: ARE-luc HepG2, Nrf2 luciferase reporter, 16 h; series mostly up to 92.4 µM. In outline: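 We exposed ARE-luc HepG2 cells, seeded in assay medium with 1% dialyzed FBS and allowed 6 hr to adhere, to test compounds overnight (16 hr, 37 C) before measuring luciferase with ONE-Glo.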

In test [11] the target is Nuclear receptor subfamily 1 group I member 2 (Rattus norvegicus) (UniProt Q9R1A7). Kind of test: qHTS assay for small molecule activators of the rat pregnane X receptor (rPXR) signaling pathway (AID 651751; call rule not given here; also: 0% is about no effect). The settings on record: rPXR reporter cells, luciferase (One-Glo), 24 h.
The target in test [12] is Muscarinic acetylcholine receptor M1 (Rattus norvegicus) (UniProt P08482). Nature of the test: qHTS Assay for Antagonists of Acetylcholine Muscarinic M1 Receptor: Measurement of IP-One Response (AID 944). Also: nearly all actives have a fitted effect of over 75% in size. Also: potency is read from the fitted curve at half-maximal effect. The note with it: CHO-M1 cells, IP-One HTRF, antagonist mode; series mostly up to 46.1 µM. Put shortly: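 CHO cells stably expressing rat M1, pretreated 10 min with compound, then stimulated 30 min with carbachol at EC80 (200 nM) in LiCl-containing buffer pH 7.4; IP1 accumulation read by HTRF competition (665/620 nm).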

Test [13] in a line: Cell Viability - N2a (AID 540).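 Also: plate controls were DMSO alone for no effect and tamoxifen control for full effect; nearly all actives have a fitted effect of over 45% in size.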 The settings on record: N2a mouse neuroblastoma cell viability; at 92.2 µM (top of the series). In outline:
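Mouse neuroblastoma N2a cells, 1500/well, exposed to compounds 40 h at 37 °C in complete medium. Viability measured as cellular ATP by CellTiter-Glo luminescence; AC50 from Hill fits of concentration-response.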

Test [14] can be described thus: Cell Viability - H-4-II-E (AID 543). Also: % is scaled to controls: 0 for no effect and ±100 for the full control effect; nearly all actives have a fitted effect of over 35% in size. The note with it: H-4-II-E rat hepatoma viability; series mostly up to 92.2 µM. In outline: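 Rat hepatoma H-4-II-E cells, 1500 per well, treated 40 h at 37 °C in complete medium. Cellular ATP read by CellTiter-Glo luminescence; AC50 from Hill fits of concentration-response.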
A short description of test [15]: Cell Viability - LYMP2-019 (AID 973).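 Also: cells exposed to compound for 24 h at 37 °C; 0% = DMSO alone and full effect = 92 µM tetraoctylammonium bromide; nearly all actives have a fitted effect of over 55% in size.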 The settings on record: LYMP2-019 lymphoblastoid cell line viability; series mostly up to 92.2 µM. Put shortly:
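Human lymphoblastoid LYMP2-019 cells (2500/well) preincubated 5 h at 37 C, then treated 24 h at 37 C in complete medium. Viability by CellTiter-Glo ATP luminescence after 30 min at room temperature; AC50 from Hill fits.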

Test [16] is described as follows: qHTS assay for small molecule agonists of retinoid X receptor alpha signaling (AID 588544; calls by dose curve;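 as to activation: 0% = DMSO basal wells and 100% = reference agonist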). The note with it: HEK293T RXRa-UAS-bla, beta-lactamase reporter, 18 h; 530 nm emission.
For test [17], the target named is Retinoic acid receptor RXR-alpha (Homo sapiens) (UniProt P19793). The test is described as above. The settings on record: HEK293T RXRa-UAS-bla, beta-lactamase reporter, 18 h; series mostly up to 76.7 µM.
Test [18] can be described thus: qHTS assay for small molecule agonists of the antioxidant response element (ARE) signaling pathway measured by Nrf2-dependant transcriptional activity - cell viability counter screen (AID 720653; active = well fitted curve in the direction sought with a large enough effect in the repeat runs; an effect the other way counts as inactive or inconclusive; also: % is scaled to controls: 0 for no effect and ±100 for the full control effect). The note with it: ARE-bla HepG2 viability, CellTiter-Glo ATP luminescence, 16 h; stronger effect = lower value. In outline:
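ARE-bla HepG2 cells treated with compounds for 16 h at 37C; this counter screen measures viability as intracellular ATP by CellTiter-Glo luminescence after 30 min at room temperature.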

The target of test [19] is Lysosomal acid glucosylceramidase (Homo sapiens) (UniProt P04062). Kind of test: Glucocerebrosidase-p2 (AID 348; in the data active = potency below about 10 µM; also: potency is read from the fitted curve at half-maximal effect). The settings on record: purified GBA, blue fluorogenic substrate, 40 min. In outline: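 Compounds titrated from 0.6 nM upwards against 0.2 nM enzyme in pH 5.9 citric acid/KH2PO4, taurocholate, tween-20; blue fluorogenic substrate 80 uM, 40 min room temperature, stopped and read Ex 365/Em 440 for AC50.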

Test [20] in a line: Cell Viability - Jurkat (AID 426;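 active = dose-dependent loss of cell ATP signal giving a full or clear fitted curve, ranked by lower potency value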;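 also: potency is read from the fitted curve at half-maximal effect; cells exposed to compound for 40 hours at 37 °C before ATP read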). The note with it: qHTS. Put shortly:
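Jurkat (Clone E6-1) cells, 5000/well in complete medium, exposed to compounds for 40 hr at 37C; intracellular ATP measured by CellTiter-Glo luminescence after 20 min at room temperature. AC50 from Hill fits.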

Vitamin D3 receptor (Homo sapiens), sequence (P11473 whole entry, looked up): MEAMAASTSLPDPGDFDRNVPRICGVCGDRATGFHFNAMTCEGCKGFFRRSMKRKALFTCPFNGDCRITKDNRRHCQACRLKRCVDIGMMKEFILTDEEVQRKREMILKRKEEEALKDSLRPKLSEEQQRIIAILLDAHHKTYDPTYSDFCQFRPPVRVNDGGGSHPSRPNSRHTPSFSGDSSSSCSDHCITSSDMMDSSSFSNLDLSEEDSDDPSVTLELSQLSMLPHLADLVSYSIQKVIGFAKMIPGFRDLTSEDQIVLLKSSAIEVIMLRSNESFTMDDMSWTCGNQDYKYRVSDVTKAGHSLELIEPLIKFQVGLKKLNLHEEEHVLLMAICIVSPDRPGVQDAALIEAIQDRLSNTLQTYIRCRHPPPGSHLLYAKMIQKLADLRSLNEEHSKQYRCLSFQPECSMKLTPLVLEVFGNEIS
Nuclear receptor ROR-gamma (Homo sapiens), sequence (P51449 whole entry, looked up): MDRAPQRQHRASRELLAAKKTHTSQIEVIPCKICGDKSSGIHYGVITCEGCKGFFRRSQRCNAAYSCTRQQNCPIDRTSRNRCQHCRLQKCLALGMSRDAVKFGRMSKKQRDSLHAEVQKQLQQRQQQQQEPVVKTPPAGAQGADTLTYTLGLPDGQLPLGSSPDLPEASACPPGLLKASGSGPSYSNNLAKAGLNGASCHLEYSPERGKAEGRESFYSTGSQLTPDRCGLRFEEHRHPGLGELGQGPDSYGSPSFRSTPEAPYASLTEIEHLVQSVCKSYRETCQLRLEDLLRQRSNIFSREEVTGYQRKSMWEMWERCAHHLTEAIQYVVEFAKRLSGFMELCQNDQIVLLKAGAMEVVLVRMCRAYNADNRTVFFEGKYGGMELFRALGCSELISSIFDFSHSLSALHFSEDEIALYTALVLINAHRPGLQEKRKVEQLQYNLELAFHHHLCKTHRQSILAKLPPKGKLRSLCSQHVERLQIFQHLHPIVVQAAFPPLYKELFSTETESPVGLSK
Muscarinic acetylcholine receptor M1 (Rattus norvegicus), sequence (P08482 whole entry, looked up): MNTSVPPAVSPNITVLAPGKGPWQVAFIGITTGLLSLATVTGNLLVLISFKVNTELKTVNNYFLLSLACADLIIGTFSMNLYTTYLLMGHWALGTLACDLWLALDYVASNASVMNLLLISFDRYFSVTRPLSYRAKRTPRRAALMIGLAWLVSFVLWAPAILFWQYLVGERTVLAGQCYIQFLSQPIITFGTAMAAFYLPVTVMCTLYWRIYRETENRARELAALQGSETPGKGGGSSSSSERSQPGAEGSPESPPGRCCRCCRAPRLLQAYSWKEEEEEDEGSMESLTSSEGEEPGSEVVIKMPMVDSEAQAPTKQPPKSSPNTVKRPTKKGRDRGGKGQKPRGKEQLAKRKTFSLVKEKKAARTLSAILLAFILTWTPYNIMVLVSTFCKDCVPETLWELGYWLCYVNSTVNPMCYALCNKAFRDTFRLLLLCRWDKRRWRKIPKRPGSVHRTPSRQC
Peroxisome proliferator-activated receptor gamma (Homo sapiens), sequence (P37231 whole entry, looked up): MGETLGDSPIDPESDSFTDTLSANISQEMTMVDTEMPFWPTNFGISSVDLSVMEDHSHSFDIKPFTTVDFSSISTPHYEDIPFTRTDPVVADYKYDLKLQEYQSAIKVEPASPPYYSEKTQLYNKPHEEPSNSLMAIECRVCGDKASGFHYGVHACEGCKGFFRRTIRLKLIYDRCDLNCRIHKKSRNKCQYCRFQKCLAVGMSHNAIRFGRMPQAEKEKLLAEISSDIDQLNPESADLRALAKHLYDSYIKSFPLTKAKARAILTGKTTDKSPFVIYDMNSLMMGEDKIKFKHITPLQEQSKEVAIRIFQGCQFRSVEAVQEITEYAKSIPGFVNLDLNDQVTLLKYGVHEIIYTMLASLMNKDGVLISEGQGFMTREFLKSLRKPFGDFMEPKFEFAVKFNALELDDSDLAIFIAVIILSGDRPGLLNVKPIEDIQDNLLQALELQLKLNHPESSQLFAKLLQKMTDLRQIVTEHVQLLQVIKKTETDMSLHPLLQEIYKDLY
Nuclear receptor subfamily 1 group I member 2 (Rattus norvegicus), sequence (Q9R1A7 whole entry, looked up): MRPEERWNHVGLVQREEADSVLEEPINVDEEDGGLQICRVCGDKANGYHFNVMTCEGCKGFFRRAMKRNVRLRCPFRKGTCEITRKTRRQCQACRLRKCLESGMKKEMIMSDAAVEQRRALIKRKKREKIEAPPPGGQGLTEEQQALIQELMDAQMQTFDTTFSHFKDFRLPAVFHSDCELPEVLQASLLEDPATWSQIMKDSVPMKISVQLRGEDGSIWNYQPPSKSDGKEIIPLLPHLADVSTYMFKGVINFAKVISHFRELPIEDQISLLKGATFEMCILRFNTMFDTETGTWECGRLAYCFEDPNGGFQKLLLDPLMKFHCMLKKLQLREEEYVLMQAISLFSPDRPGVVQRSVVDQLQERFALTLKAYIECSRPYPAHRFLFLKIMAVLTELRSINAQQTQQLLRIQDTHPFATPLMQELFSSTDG
Thyroid hormone receptor beta (Homo sapiens), sequence (P10828 whole entry, looked up): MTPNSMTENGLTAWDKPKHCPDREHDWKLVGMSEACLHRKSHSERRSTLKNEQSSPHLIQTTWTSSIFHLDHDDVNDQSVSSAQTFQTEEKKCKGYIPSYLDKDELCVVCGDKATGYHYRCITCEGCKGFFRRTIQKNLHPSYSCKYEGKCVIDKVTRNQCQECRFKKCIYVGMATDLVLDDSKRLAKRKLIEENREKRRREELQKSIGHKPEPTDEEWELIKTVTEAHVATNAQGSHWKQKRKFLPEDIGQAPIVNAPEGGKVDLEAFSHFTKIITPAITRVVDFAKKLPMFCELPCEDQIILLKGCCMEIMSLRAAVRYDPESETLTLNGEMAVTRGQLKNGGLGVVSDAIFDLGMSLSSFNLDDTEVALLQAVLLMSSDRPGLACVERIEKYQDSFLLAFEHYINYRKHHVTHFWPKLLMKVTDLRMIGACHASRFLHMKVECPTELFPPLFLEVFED
Retinoic acid receptor RXR-alpha (Homo sapiens), sequence (P19793 whole entry, looked up): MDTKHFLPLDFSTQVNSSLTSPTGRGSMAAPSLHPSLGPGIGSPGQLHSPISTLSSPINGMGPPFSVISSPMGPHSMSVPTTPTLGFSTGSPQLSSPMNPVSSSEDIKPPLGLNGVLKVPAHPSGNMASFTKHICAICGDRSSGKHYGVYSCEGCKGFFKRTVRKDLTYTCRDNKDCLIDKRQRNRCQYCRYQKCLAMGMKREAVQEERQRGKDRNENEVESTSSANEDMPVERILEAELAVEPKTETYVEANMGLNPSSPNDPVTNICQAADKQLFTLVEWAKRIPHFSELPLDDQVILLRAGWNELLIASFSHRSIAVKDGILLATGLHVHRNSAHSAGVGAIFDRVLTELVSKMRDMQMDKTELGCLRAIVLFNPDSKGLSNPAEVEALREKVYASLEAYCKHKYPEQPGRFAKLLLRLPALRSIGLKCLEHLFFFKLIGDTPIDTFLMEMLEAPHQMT
Lysosomal acid glucosylceramidase (Homo sapiens), sequence (P04062 whole entry, looked up): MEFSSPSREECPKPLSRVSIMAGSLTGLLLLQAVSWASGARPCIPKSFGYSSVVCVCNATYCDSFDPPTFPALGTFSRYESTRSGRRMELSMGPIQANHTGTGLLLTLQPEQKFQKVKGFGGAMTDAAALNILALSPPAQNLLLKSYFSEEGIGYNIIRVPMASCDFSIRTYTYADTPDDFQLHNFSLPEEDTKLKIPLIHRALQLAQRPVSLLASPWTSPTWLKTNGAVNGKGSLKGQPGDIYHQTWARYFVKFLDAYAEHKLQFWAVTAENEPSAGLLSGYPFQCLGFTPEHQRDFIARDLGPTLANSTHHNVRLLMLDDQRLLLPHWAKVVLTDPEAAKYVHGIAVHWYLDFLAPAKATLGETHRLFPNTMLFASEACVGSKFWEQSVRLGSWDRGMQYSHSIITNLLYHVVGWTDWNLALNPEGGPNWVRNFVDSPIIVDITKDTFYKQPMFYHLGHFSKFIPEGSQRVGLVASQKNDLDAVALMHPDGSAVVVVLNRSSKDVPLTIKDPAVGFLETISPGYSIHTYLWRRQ

For the compound `ClC1=C(Cl)C2(Cl)C3C4C=CC(C4)C3C1(Cl)C2(Cl)Cl` (stereo unspecified), the Potency in test [1] is > 92 µM (inactive); in test [3] it was 39.8 µM (active); in test [4], 31.6 µM (active); in test [9], 23.7 µM (active). The caspase-3 activation in test [2] was 6.54% (inactive). For the same compound, the Potency result in test [5] is “inactive”. For the same compound, the outcome in test [6], in test [7], in [8] and in [10] was inactive. Further, in [11], the max response is 5.53% (inactive).
Regarding `COc1ccc(OC)c([C@H](O)[C@H](C)N)c1`, the Potency entry in [12] is “inactive”.
As to `O=S1OCC2C(CO1)C1(Cl)C(Cl)=C(Cl)C2(Cl)C1(Cl)Cl` (stereo unspecified), the Potency in test [1] is > 92 µM (inactive); in test [9], 21.1 µM (active). Further, the activity change, negative = cytotoxicity in test [13] is -80.3% (active). Further, the Potency result in [14], in test [15], in test [5] and in test [17] was “inactive” each time. In addition, the caspase-3 activation in test [2] is 10.8% (inactive). The max response was -15.4% in [16] and 13.3% (inactive) in [18]. Also, the outcome in [8] and in test [10] was inactive.
As for `ClC1=C(Cl)C2(Cl)C3C(Cl)C=CC3C1(Cl)C2(Cl)Cl` (stereo unspecified), the Potency result in [14] and in [15] was “inactive” in each case. Besides, in [2], the caspase-3 activation was 5.51% (inactive). In addition, the Potency in [3] and in test [4] was 39.8 µM (active) throughout. Moreover, the outcome in test [8] and in test [10] was inactive. Further, the max response in test [18] is -10.5% (inactive); in test [11] it was -2.14% (inactive).
`CN1CC[C@@]2(CCCN(C(=O)c3ccco3)C2)C1`: the Potency in [19] was > 11.4 µM (inactive).
On to `ClC(Cl)=C(c1ccc(Cl)cc1)c1ccc(Cl)cc1`, for which the Potency in test [20] was > 92 µM (inactive); in test [1] it was > 92 µM (inactive); in test [9], 37.6 µM (active) and 33.5 µM (active). The activity change, negative = cytotoxicity in test [13] was -14.6% (inactive). The Potency entry in [14], in test [3], in [4], in [15], in test [5] and in test [17] was “inactive” in each case. In addition, the caspase-3 activation in test [2] is 0.557% (inactive) and 1.81% (inactive). Further, the outcome in [6], in test [7], in [8] and in test [10] was inactive. Moreover, the max response in test [16] was 8.46%; in [18], 6.47% (inactive) and -9.67% (inactive) and -6.97% (inactive); in test [11], 1.57% (inactive) and 5.61% (inactive) and 0.401% (inactive).
Turning to `CCOCN(C(=O)CCl)c1c(C)cccc1CC`, the Potency is 32 µM (active) in test [20], 50.1 µM (active) in test [4] and 50.1 µM (active) in test [5]. For the same compound, in test [13], the activity change, negative = cytotoxicity is 4.55% (inactive). The outcome in [7] and in test [8] was inactive. Also, the Potency entry in [9] was “inactive”. Also, the max response in test [18] is -15.8% (inactive) and -13.8% (inactive); in test [11], -4.5% (inactive) and -5.56% (inactive).
Turning to `C[N+]1([O-])[C@@H]2CC(OC(=O)[C@@H](CO)c3ccccc3)C[C@@H]1[C@H]1O[C@H]12` (stereo partly specified), the Potency in [19] is > 11.4 µM (inactive).
Regarding `CN1CC[C@]2(C)c3cc(O)ccc3N(C)[C@@H]12`, the Potency entry in [12] is “inactive”.
`CNC(=O)N(C)c1nnc(C(C)(C)C)s1`: the result in test [6], in test [7] and in test [8] was inactive. The max response in [16] is -5.03%; in [11], 4.69% (inactive). The Potency entry in test [17] was “inactive”.
`CC(C)N(CC[C@@](C(N)=O)(c1ccccc1)c1ccccn1)C(C)C`: in test [12], the Potency is 5.62 µM (active) and 6.31 µM (active).
On to `NC[C@H](O)c1ccc(O)cc1`, for which the Potency result in test [12] is “inactive”.
